# Test results reported in article PMC8384837, “Expanding the binding specificity for RNA recognition by a PUF domain”.
# What was measured:
# Test in all cases: yeast three-hybrid, YBZ-1, SC-Leu-His + 0.5 mM 3-AT, 4 days
# Settings in all cases: tags: N-Gal4 AD-HA kept; label: inside an RPR1-promoter hybrid RNA with tandem MS2 sites; ssRNA
# PUM1 PUF domain R8-VWP = PUM1 PUF domain R8-VWP (Homo sapiens, UniProt Q14671 828-1176, N1122V;Y1123W;Q1126P)
# Summary of the method: (§1)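 Pumilio-1 PUF domain libraries, randomized (NNK) at the three base-contacting residues of each repeat, were co-expressed with matching RNA elements from a centromeric plasmid in strain YBZ-1 (LexA–MS2 coat fusion, HIS3 reporter). Transformants were plated on SC-Leu (input) and SC-Leu-His + 0.5 mM 3-AT (selection) for four days, and repeat regions were PCR-amplified and Illumina-sequenced. The interaction score is the log2 change in variant frequency from input to selection, with pseudocount 1 where absent.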
# PUM1 PUF domain R4-TPG = PUM1 PUF domain R4-TPG (Homo sapiens, UniProt Q14671 828-1176, N971T;H972P;Q975G)
# PUM1 PUF domain R4-TPG, sequence (Q14671 828-1176 N971T/H972P/Q975G): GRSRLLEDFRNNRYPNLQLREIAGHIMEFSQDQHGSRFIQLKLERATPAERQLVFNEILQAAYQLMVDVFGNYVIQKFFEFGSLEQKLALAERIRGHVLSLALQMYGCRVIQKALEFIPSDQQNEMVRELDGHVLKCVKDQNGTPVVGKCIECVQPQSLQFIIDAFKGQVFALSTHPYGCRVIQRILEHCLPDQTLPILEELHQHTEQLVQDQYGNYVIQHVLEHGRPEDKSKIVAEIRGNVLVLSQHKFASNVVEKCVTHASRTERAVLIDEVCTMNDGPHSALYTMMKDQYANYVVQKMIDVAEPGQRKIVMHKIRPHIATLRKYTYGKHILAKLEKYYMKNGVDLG
# Summary of the method: as §1
# PUM1 PUF domain R3-PWW = PUM1 PUF domain R3-PWW (Homo sapiens, UniProt Q14671 828-1176, C935P;R936W;Q939W)
# Summary of the method: as §1
# PUM1 PUF domain R5-RKS = PUM1 PUF domain R5-RKS (Homo sapiens, UniProt Q14671 828-1176, C1007R;R1008K;Q1011S)
# Summary of the method: as §1
# PUM1 PUF domain R5-FRR = PUM1 PUF domain R5-FRR (Homo sapiens, UniProt Q14671 828-1176, C1007F;Q1011R)
# PUM1 PUF domain R5-FRR, sequence (Q14671 828-1176 C1007F/Q1011R): as the sequence (Q14671 828-1176 N971T/H972P/Q975G) above, with T144N, P145H, G148Q, C180F, Q184R counted along it
# Summary of the method: as §1
# PUM1 PUF domain R4-SPW = PUM1 PUF domain R4-SPW (Homo sapiens, UniProt Q14671 828-1176, N971S;H972P;Q975W)
# PUM1 PUF domain R4-SPW, sequence (Q14671 828-1176 N971S/H972P/Q975W): as the sequence (Q14671 828-1176 N971T/H972P/Q975G) above, with T144S, G148W counted along it
# Summary of the method: as §1
# PUM1 PUF domain R1-GIR = PUM1 PUF domain R1-GIR (Homo sapiens, UniProt Q14671 828-1176, S863G;R864I;Q867R)
# Summary of the method: as §1
# PUM1 PUF domain R1-RCS = PUM1 PUF domain R1-RCS (Homo sapiens, UniProt Q14671 828-1176, S863R;R864C;Q867S)
# PUM1 PUF domain R1-RCS, sequence (Q14671 828-1176 S863R/R864C/Q867S): as the sequence (Q14671 828-1176 N971T/H972P/Q975G) above, with S36R, R37C, Q40S, T144N, P145H, G148Q counted along it
# Summary of the method: as §1
# PUM1 PUF domain R6-AFL = molecular target: T1, PUM1 PUF domain R6-AFL (Homo sapiens, UniProt Q14671 828-1176, N1043A;Y1044F;Q1047L)
# T1 sequence: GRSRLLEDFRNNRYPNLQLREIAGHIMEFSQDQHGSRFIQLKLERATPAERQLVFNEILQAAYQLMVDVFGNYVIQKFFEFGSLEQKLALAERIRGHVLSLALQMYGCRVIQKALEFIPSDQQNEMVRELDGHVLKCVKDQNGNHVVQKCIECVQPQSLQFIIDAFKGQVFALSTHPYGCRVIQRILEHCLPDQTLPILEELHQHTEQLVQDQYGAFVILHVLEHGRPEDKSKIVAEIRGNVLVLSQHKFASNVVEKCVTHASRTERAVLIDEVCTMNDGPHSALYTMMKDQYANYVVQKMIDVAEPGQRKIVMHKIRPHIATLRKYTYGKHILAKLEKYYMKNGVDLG
# Summary of the method: as §1
# PUM1 PUF domain R5-QMG = PUM1 PUF domain R5-QMG (Homo sapiens, UniProt Q14671 828-1176, C1007Q;R1008M;Q1011G)
# Summary of the method: as §1
sequence,measurement,setting,value
GGCUAGAACUAGUGGAUCCCCCGGCGCCCGGCGGCUCGAGCCCGGGUAAGUGUAAAUAGUCUGCAUGCCGCCGGGCGCCAUGCCUGCAGGUCGACUCUAGAAAACAUG,binding signal,PUM1 PUF domain R8-VWP,1.71 log2 enrichment (interaction score)
same,binding signal,PUM1 PUF domain R4-TPG,3.31 log2 enrichment (interaction score)
same,binding signal,PUM1 PUF domain R3-PWW,2.43 log2 enrichment (interaction score)
same,binding signal,PUM1 PUF domain R5-RKS,0.56 log2 enrichment (interaction score)
same,binding signal,PUM1 PUF domain R5-FRR,1.31 log2 enrichment (interaction score)
same,binding signal,PUM1 PUF domain R4-SPW,3.13 log2 enrichment (interaction score)
GGCUAGAACUAGUGGAUCCCCCGGCGCCCGGCGGCUCGAGCCCGGGUAAGUGUAUAUAGUCUGCAUGCCGCCGGGCGCCAUGCCUGCAGGUCGACUCUAGAAAACAUG,binding signal,PUM1 PUF domain R4-TPG,4.15 log2 enrichment (interaction score)
same,binding signal,PUM1 PUF domain R4-SPW,2.59 log2 enrichment (interaction score)
GGCUAGAACUAGUGGAUCCCCCGGCGCCCGGCGGCUCGAGCCCGGGUAAGUGUAAAUCGUCUGCAUGCCGCCGGGCGCCAUGCCUGCAGGUCGACUCUAGAAAACAUG,binding signal,PUM1 PUF domain R1-GIR,4.44 log2 enrichment (interaction score)
same,binding signal,PUM1 PUF domain R1-RCS,3.49 log2 enrichment (interaction score)
GGCUAGAACUAGUGGAUCCCCCGGCGCCCGGCGGCUCGAGCCCGGGUAAGUGAAAAUAGUCUGCAUGCCGCCGGGCGCCAUGCCUGCAGGUCGACUCUAGAAAACAUG,binding signal,PUM1 PUF domain R6-AFL,4.25 log2 enrichment (interaction score)
GGCUAGAACUAGUGGAUCCCCCGGCGCCCGGCGGCUCGAGCCCGGGUAAGUGUUAAUAGUCUGCAUGCCGCCGGGCGCCAUGCCUGCAGGUCGACUCUAGAAAACAUG,binding signal,PUM1 PUF domain R5-FRR,3.38 log2 enrichment (interaction score)
GGCUAGAACUAGUGGAUCCCCCGGCGCCCGGCGGCUCGAGCCCGGGUAAGUGUCAAUAGUCUGCAUGCCGCCGGGCGCCAUGCCUGCAGGUCGACUCUAGAAAACAUG,binding signal,PUM1 PUF domain R5-RKS,3.2 log2 enrichment (interaction score)
same,binding signal,PUM1 PUF domain R5-FRR,4.1 log2 enrichment (interaction score)
GGCUAGAACUAGUGGAUCCCCCGGCGCCCGGCGGCUCGAGCCCGGGUAAGUGUAAAUUGUCUGCAUGCCGCCGGGCGCCAUGCCUGCAGGUCGACUCUAGAAAACAUG,binding signal,PUM1 PUF domain R1-GIR,3.23 log2 enrichment (interaction score)
same,binding signal,PUM1 PUF domain R1-RCS,3.23 log2 enrichment (interaction score)
GGCUAGAACUAGUGGAUCCCCCGGCGCCCGGCGGCUCGAGCCCGGGUAAGUGUACAUAGUCUGCAUGCCGCCGGGCGCCAUGCCUGCAGGUCGACUCUAGAAAACAUG,binding signal,PUM1 PUF domain R4-TPG,3.87 log2 enrichment (interaction score)
same,binding signal,PUM1 PUF domain R4-SPW,0.34 log2 enrichment (interaction score)
GGCUAGAACUAGUGGAUCCCCCGGCGCCCGGCGGCUCGAGCCCGGGUAAGUGUGAAUAGUCUGCAUGCCGCCGGGCGCCAUGCCUGCAGGUCGACUCUAGAAAACAUG,binding signal,PUM1 PUF domain R5-QMG,2.26 log2 enrichment (interaction score)
GGCUAGAACUAGUGGAUCCCCCGGCGCCCGGCGGCUCGAGCCCGGGUAAGCGUAAAUAGUCUGCAUGCCGCCGGGCGCCAUGCCUGCAGGUCGACUCUAGAAAACAUG,binding signal,PUM1 PUF domain R8-VWP,3.01 log2 enrichment (interaction score)
GGCUAGAACUAGUGGAUCCCCCGGCGCCCGGCGGCUCGAGCCCGGGUAAGUGUAAAUGGUCUGCAUGCCGCCGGGCGCCAUGCCUGCAGGUCGACUCUAGAAAACAUG,binding signal,PUM1 PUF domain R1-RCS,1.75 log2 enrichment (interaction score)
